Screening data deposited in PubChem by Broad Institute.
This excerpt belongs to a sample that is enriched for hits.
Tgondii IFNg – T. gondii growth inhibition with IFN-gamma, primary screen, cell-based | Toxoplasma gondii growth in IFN-gamma-treated host cells; stronger effect = lower value | activity change, negative = inhibition, % (concentration not given with the values) | hit rate 3.8% among 69,000 | AID 1259416, 2018; in the data active means activity change below about -70%, passing the limit was not always enough;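 further: host cells are HeLa cells infected with Toxoplasma gondii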
Of the large screens only hits and unclear results are named; the others gave an inactive call.

OCc1ccc(CN(Cc2ccncc2)Cc2ccc(F)cc2)o1	none
Cc1cnc(C(=O)N2C[C@@H]3COC[C@@]3(CN(C)C)C2)cn1	none
Cc1ccc(C(=O)N2CCc3c([nH]c4ccccc34)C2c2cccc(C)c2)cc1 (stereo not given)	none
C=C[C@H]1CN2CC[C@H]1C[C@@H]2[C@H](O)c1ccnc2ccc(OC)cc12	none
CC1=CC(C)(C)N(C(=O)c2ccccc2)c2ccc(OC(=O)c3ccccc3)cc21	none
Cc1cccc(CN2CCC3(CCN(CC4CCOCC4)C3)C2=O)c1 (stereo not given)	none
COc1ncccc1NC(=O)c1ccnn1-c1ccc2ccc(-c3cccnc3)cn12	none
O=C(C1CCCCC1)N1CCC2(CC1)Nc1ccccc1-n1cccc12	none
Cn1ccnc1C(=O)N1CCC2(CC1)CC(NC(C)(C)C)CO2 (stereo not given)	none
CCOc1cccc(C2c3[nH]c4ccccc4c3CCN2C(=O)c2ccc(F)cc2)c1 (stereo not given)	Tgondii IFNg -98
Fc1ccccc1CSc1nc(Nc2ccc3c(c2)OCO3)c2ccccc2n1	none
COc1ccc(-n2c(=O)c(C(=O)NCC3CCCO3)c(O)c3cccnc32)cc1 (stereo not given)	none
CCN(CC)c1ccc(C(=C2C=CC(=[N+](CC)CC)C=C2)c2ccccc2)cc1	Tgondii IFNg -74
CCCS(=O)(=O)N1CCC2(CC1)NC(=O)CC2c1cnn(C)c1 (stereo not given)	none
O=C(COc1nc2ccccc2s1)N1c2ccccc2Sc2ccccc21	none
Cn1cc(CCC(=O)N2CCC(c3n[nH]c(=O)n3-c3ccccc3)CC2)cn1	none
O=C(Cc1ccc(Cl)cc1)NC1CCSC1=O (stereo not given)	none
Cc1nn(C)cc1-c1csc(NC(=O)C2OCCc3ccccc32)n1 (stereo not given)	none
Cc1ccc(-c2nnc(-c3nc(NCc4ccccn4)c4ccccc4n3)o2)cc1	Tgondii IFNg -94
O=C(NC(=O)c1cnccc1C(F)(F)F)Nc1ccc(Cl)cc1Cl	none
COc1ccc(NCc2n[nH]c(=S)n2-c2ccccc2)cc1	none
CN(Cc1ccsc1)Cc1cc2n(n1)CCNC2	none
COc1ccc(S(=O)(=O)Nc2ccc3c(c2)C(=O)N([C@H](C)CO)C[C@@H](C)[C@@H](CN(C)S(=O)(=O)c2ccc(Cl)cc2)OCCCC[C@H](C)O3)cc1	Tgondii IFNg -117
Cc1nc(C2COCCN2C(=O)c2cnoc2)cs1 (stereo not given)	none
CC[C@@]1(O)C(=O)OCc2c1cc1n(c2=O)Cc2c-1nc1cc(F)c(C)c3c1c2[C@@H](N)CC3	Tgondii IFNg -86
Cc1ccc(NC(=O)CN2CCC3(CC2)N=C(c2ccc(C)c(C)c2)C(=O)N3)c(C)c1	none
c1ccc(CCNc2nc(-c3nnc(-c4ccccc4)o3)nc3ccccc23)cc1	none
COc1ccc2cc(Br)ccc2c1CC#N	Tgondii IFNg -107
Cc1ccc(NC(=O)Cn2ncc3c(N4CCCCCC4)ncnc32)cc1F	Tgondii IFNg -101
COCC(=O)N1C[C@H]2COC[C@@H](CC(=O)N3CCCC3)[C@H]2C1	none
CC(C)(C)[S@@](=O)N1Cc2cc(C(=O)NC3CCC3)nc(-c3cccc(Br)c3)c2[C@H]1CCO	none
CCn1c(C2CCNCC2)nn(CCN2CCN(c3ccccc3)CC2)c1=O	none
Cc1ccc(-c2nc(Cn3nnc(-c4nc(-c5ccccc5)no4)c3C)c(C)o2)cc1	none
Cc1nc(-c2cc(S(=O)(=O)N3CCCCC3C)c(C)s2)sc1C (stereo not given)	none
Cc1ccccc1NC(=O)N1CCC(c2nc(C(=O)N3CCOCC3)c(C)o2)CC1	none
Cc1nnsc1C(=O)OCc1cc(F)cc(F)c1	Tgondii IFNg -77
CN(C)CCN(CCCc1ccccc1)Cc1ccncc1	none
OC(CCCN1CCCCC1)(c1ccccc1)c1ccccc1	none
O=C(NCc1ccccc1)c1nc2c(s1)CCN(C(=O)c1ccncc1)CC2	Tgondii IFNg -74
Cc1ccc(C(N)=O)cc1/C=C/c1ccccc1	none
C[C@@H]1CN([C@H](C)CO)C(=O)c2cccc(NS(C)(=O)=O)c2O[C@@H]1CN(C)Cc1ccc(-c2ccccc2)cc1	none
Cc1nc(CN(C)C(=O)COc2ccc(F)cc2)no1	none
O=C(Nc1cccc(Cl)c1)N[C@@H]1CC[C@@H](CCn2cc(Cc3ccccc3)nn2)O[C@@H]1CO	Tgondii IFNg -74
C=CCn1c(=O)c(C(=O)Nc2nc(C)cc(C)n2)c(O)c2ccccc21	none
CCc1nncn1-c1ccccc1OCC(=O)Nc1cccc2ccc(C)nc12	none
Cc1ccc(C(=O)Nc2ccc(-c3nc(Cn4cccn4)c(C)o3)cc2)cc1	none
Cc1cc(C)n(Cc2nc(-c3ccc(NC(=O)c4ccc5c(c4)OCO5)cc3)oc2C)n1	Tgondii IFNg -98
O=C(Nc1ccc(OC(F)(F)F)cc1)c1c(O)c2ccccc2[nH]c1=O	none
CO[C@@H]1CN(C)C(=O)c2cc(NC(=O)c3nc4ccccc4s3)ccc2OC[C@@H](C)NC[C@@H]1C	none
CCOc1cc(C(=O)NCCc2csc(-c3cccc(F)c3)n2)cc(OCC)c1OCC	none
COc1ccc(C(C)NC(=O)c2ccc(Cc3c(C)noc3C)s2)cc1F (stereo not given)	none
Cc1cccc(C(=O)N2C[C@@H]3COC[C@@H](Cc4nc(C)no4)[C@H]3C2)n1	none
CCN1CC2(CCN(S(=O)(=O)C3CC3)CC2)C2(CCNC2=O)C1 (stereo not given)	none
O=C1CCc2cc(S(=O)(=O)NCc3ccc4c(c3)OCO4)cc3c2N1CCC3	none
CO[C@@H]1CN(C)C(=O)c2cc(NC(=O)c3nc4ccccc4s3)ccc2OC[C@H](C)NC[C@H]1C	Tgondii IFNg -92
CCc1nc(OCC(=O)NCc2ccc3c(c2)OCO3)c2ccccc2n1	none
O=C(Cn1ncc2c(N3CCCCCC3)ncnc21)Nc1ccc(OC(F)(F)F)cc1	Tgondii IFNg -98
COc1ccccc1-c1nc(Cn2nnc(C(=O)Nc3ccc(C)cc3Cl)c2C)c(C)o1	none
CCCN1C(=O)CCc2cc(NC(=O)c3cc4ccccc4[nH]3)ccc21	none
CC(=O)c1[nH]c(C)c(C(=O)N2CCc3nc(C)n(C)c(=O)c3CC2)c1C	none
CCOC(=O)c1cc(CC)sc1NC(=O)c1ccc2c(c1)OCO2	none
CCc1ccc(C2c3[nH]c4ccccc4c3CCN2C(=O)CSC)cc1 (stereo not given)	none
O=C(COc1ccc(Cl)cc1)NCc1ccccc1	none
C=CCOC1COC2(CCCN(Cc3ccoc3)C2)C1 (stereo not given)	none
Cc1oc(-c2cccc(Br)c2)nc1Cn1c(=O)c2cccnc2n(-c2ccccc2)c1=O	none
Cc1cc(C)n(-c2nnc(-c3ccccc3)c(-c3ccccc3)c2-c2ccccc2)n1	none
O=C(Nc1ccc(F)cc1F)N1CCC2(CC1)Nc1ccccc1-n1cccc12	none
CCc1ccccc1NC(=O)N1CCc2nc(N3CCCC3)nc(C)c2CC1	none
O=C(Nc1cc(C(F)(F)F)ccc1N1CCCCC1)c1ccncc1	none
CC(=O)N1CCC2(CC1)NCCn1c(-c3ccnn3C)cnc12	none
O=C(NCCc1csc(-c2ccc(F)cc2)n1)c1ccccc1	Tgondii IFNg -80.5
Cc1cc(-c2cc(O)ccc2Cl)cc2nnc(Nc3ccc(OCCN4CCCC4)cc3)nc12	Tgondii IFNg -91.3
COc1ccc(Nc2nccc(NCCO)n2)cc1	none
Cc1nc(-c2cccc(F)c2)sc1CCNC(=O)C(C)(C)C	none
CNC(=O)c1ccc(CNC(=O)Cc2c(C)[nH]c3c(C)ccc(C)c23)o1	none
O=C(Nc1cccc(Cl)c1)N[C@H]1CC[C@@H](CCn2cc(Cc3ccccc3)nn2)O[C@@H]1CO	none
C[C@@H]1CCCCO[C@@H](CN(C)Cc2ccncc2)[C@@H](C)CN([C@H](C)CO)C(=O)c2cc(NS(=O)(=O)c3ccc(Cl)cc3)ccc2O1	none
CC1CCN(S(=O)(=O)c2ccc3c(c2)CCC(=O)N3CC(=O)NCc2ccccc2)CC1	none
COc1cccc(N2CC3(CCN(C(=O)NCc4cccc(F)c4)C3)CC2=O)c1 (stereo not given)	none
O=C(NCc1ccccc1Cl)c1c(O)c2cccnc2n(-c2ccc(F)cc2)c1=O	none
